From paper PMC6451091, “NextPBM: a platform to study cell-specific transcription factor binding and cooperativity” come the findings set out here.

Over roughly 3,700 sequences, “z-score” has its median near 4; the highest 2% begin near 8.4. The list comes from a sample in which the highest values are over-represented; it also holds similar and randomly drawn sequences.

Assay [1] deals with PU.1 (IVT) (UniProt P17947 1-270). The assay is described as follows: protein-binding microarray (PBM); 20 mM HEPES pH 7.9, 100 mM NaCl, 1 mM DTT, 0.2 mg/mL BSA, 0.02% Triton X-100, 2% milk, 0.4 mg/mL salmon testes DNA; 1 h; temperature not stated; high values mean tight binding. Conditions: dsDNA, one strand shown. In outline: (§1)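 Custom double-stranded DNA microarrays bearing 20-bp genomic sites and single-nucleotide variants (10 probes per site, 5 per orientation) were incubated for 1 h with full-length untagged PU.1 made by coupled human in vitro transcription/translation, in HEPES pH 7.9 with 100 mM NaCl, 2% milk and salmon testes DNA. Anti-PU.1 and a fluorescent secondary antibody detected the bound protein. Each binding value is a z-score from scanned fluorescence after linear-regression normalisation.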

Assay [2] has the same target. The description is as above. The settings on record: dsDNA, one strand shown. In outline:
as §1
The source holds these as a separate data set.

“GCCTAGCACGAAAACAGGAAGTGACTGTTGTGCTAGGTCTTGATTCGCTTGACGCTGCTG” gave a binding signal in assay [1] of 8.08 z-score.

Regarding “GCCTAGCACGAAATGAGGAAGTGTAAACAGTGCTAGGTCTTGATTCGCTTGACGCTGCTG”, the binding signal in assay [1] came to 7.49 z-score.

For “GCCTAGCACGAAATGAGGAAGTTGAGAGCGTGCTAGGTCTTGATTCGCTTGACGCTGCTG”, in assay [1], the binding signal was determined as 8.36 z-score.

“GCCTAGCACGAAGAGAGGAAGTGAAATTGGTGCTAGGTCTTGATTCGCTTGACGCTGCTG”: the binding signal in assay [2] turned out to be 5.29 z-score.

For the sequence “GCCTAGCACGAAAAGAGGAAGTGAAATTGGTGCTAGGTCTTGATTCGCTTGACGCTGCTG”, the binding signal in assay [1] was found to be 8.72 z-score.

“GCCTAGCACGAAAAGAGGAAATGAAATTGGTGCTAGGTCTTGATTCGCTTGACGCTGCTG”: the binding signal in assay [2] was 6.51 z-score.

Sequence “GCCTAGCACGAAGAGAGGAAGTCAAATTGGTGCTAGGTCTTGATTCGCTTGACGCTGCTG” registered a binding signal in assay [2] of 4.29 z-score.

Consider “GCCTAGCACGAAAAGAGGAAGTCAAATTGGTGCTAGGTCTTGATTCGCTTGACGCTGCTG”, for which the binding signal in assay [1] is 8.37 z-score.

In assay [2], “GCCTAGCACGAAAAAAGGAAGTCAAATTGGTGCTAGGTCTTGATTCGCTTGACGCTGCTG” returned a binding signal of 5.97 z-score.

For the sequence “GCCTAGCACGAAATGAGGAAGTACCTAAAGTGCTAGGTCTTGATTCGCTTGACGCTGCTG”, in assay [1], the binding signal was determined as 8.71 z-score.

As for “GCCTAGCACGAAATGAGGAAGTGATTAGGGTGCTAGGTCTTGATTCGCTTGACGCTGCTG”, the binding signal in assay [1] was found to be 8.13 z-score.

On to “GCCTAGCACGAAATGAGGAAGTTGGTGCTGTGCTAGGTCTTGATTCGCTTGACGCTGCTG”, for which, in assay [1], the binding signal was 8.11 z-score.

With “GCCTAGCACGAAAAGAGGAAATGAGAGAGGTGCTAGGTCTTGATTCGCTTGACGCTGCTG”, the binding signal in assay [2] stood at 5.36 z-score.

“GCCTAGCACGAAATAGGGAAGTGTGAGTTGTGCTAGGTCTTGATTCGCTTGACGCTGCTG” returned a binding signal in assay [1] of 6.74 z-score.

“GCCTAGCACTGAGAGGGGAAGTGGCAGCTGTGCTAGGTCTTGATTCGCTTGACGCTGCTG” came in with a binding signal in assay [2] of 4.01 z-score.

In turn, “GCCTAGCACTGGAGGAGGAACTGAAATACGTGCTAGGTCTTGATTCGCTTGACGCTGCTG” registered a binding signal in assay [1] of 2.94 z-score.

As to “GCCTAGCACTGAAAGGGGAAGTCAGATAGGTGCTAGGTCTTGATTCGCTTGACGCTGCTG”, the binding signal in assay [2] came out at 6.45 z-score.

In assay [1], “GCCTAGCACCAAATGAGGAACTGATGCGAGTGCTAGGTCTTGATTCGCTTGACGCTGCTG” returned a binding signal of 6.15 z-score.

With “GCCTAGCACCAAAGGAGGAACTGAAACCAGTGCTAGGTCTTGATTCGCTTGACGCTGCTG”, in assay [2], the binding signal worked out at 3.2 z-score.

The sequence “GCCTAGCACTGAAAGGGGAAGTGGGTGCCGTGCTAGGTCTTGATTCGCTTGACGCTGCTG” registered a binding signal in assay [2] of 6.37 z-score.

As for “GCCTAGCACCGAAAGGGGAAGTGCTAAGCGTGCTAGGTCTTGATTCGCTTGACGCTGCTG”, in assay [1], the binding signal was 6.82 z-score.

“GCCTAGCACGAAAAGAGGAAGTCAATTTGGTGCTAGGTCTTGATTCGCTTGACGCTGCTG”: the binding signal in assay [1] was determined as 8.54 z-score.

Take “GCCTAGCACGGAAAGAGGAAGTCAAATTGGTGCTAGGTCTTGATTCGCTTGACGCTGCTG”: the binding signal in assay [1] is 7.8 z-score.

Turning to “GCCTAGCACGAAAAGAGGAAGTCAAACTGGTGCTAGGTCTTGATTCGCTTGACGCTGCTG”, in assay [1], the binding signal was 7.89 z-score.

As to “GCCTAGCACTACCCTTTAAAAATAGTTCAGTGCTAGGTCTTGATTCGCTTGACGCTGCTG”, the binding signal in assay [2] came out at 0.827 z-score.

Turning to “GCCTAGCACAGAGAGAGGAAGTGATTACAGTGCTAGGTCTTGATTCGCTTGACGCTGCTG”, the binding signal in assay [1] was found to be 4.98 z-score.

Take “GCCTAGCACTTCAGGGGGAAGTACTGTGTGTGCTAGGTCTTGATTCGCTTGACGCTGCTG”: in assay [2], the binding signal was found to be 3.94 z-score.

In the case of “GCCTAGCACCACAAGAGGAAGTCCCACAAGTGCTAGGTCTTGATTCGCTTGACGCTGCTG”, the binding signal in assay [2] was found to be 3.93 z-score.

Regarding “GCCTAGCACTCCAGGAGGAACTACTGTGTGTGCTAGGTCTTGATTCGCTTGACGCTGCTG”, in assay [1], the binding signal was 2.59 z-score.

Sequence “GCCTAGCACAGAAAGAGGAAGTCCTCTCTGTGCTAGGTCTTGATTCGCTTGACGCTGCTG” returned a binding signal in assay [1] of 8.3 z-score.

“GCCTAGCACAGGAAGAGGAAGAGGAAGAAGTGCTAGGTCTTGATTCGCTTGACGCTGCTG”: the binding signal in assay [2] was found to be 4.95 z-score.

With “GCCTAGCACAGAGAGAGGAAGTGAGCTCTGTGCTAGGTCTTGATTCGCTTGACGCTGCTG”, in assay [2], the binding signal was 4.31 z-score.

On to “GCCTAGCACAGAAAGAGGAACTGAAAAGTGTGCTAGGTCTTGATTCGCTTGACGCTGCTG”, for which the binding signal in assay [1] turned out to be 6.62 z-score.

In turn, “GCCTAGCACAGAAAGAGGAAGTTGGCTCTGTGCTAGGTCTTGATTCGCTTGACGCTGCTG” gave a binding signal in assay [1] of 8.56 z-score.

On to “GCCTAGCACAGAGAGGGGAAGTGACTTGCGTGCTAGGTCTTGATTCGCTTGACGCTGCTG”, for which the binding signal in assay [1] was 4.95 z-score.

In the case of “GCCTAGCACAGAAAGGGGAAGTGACTTGCGTGCTAGGTCTTGATTCGCTTGACGCTGCTG”, in assay [1], the binding signal was found to be 8.13 z-score.

“GCCTAGCACAGAAAGAGGAAGTGACTTGCGTGCTAGGTCTTGATTCGCTTGACGCTGCTG” gave a binding signal in assay [1] of 8.54 z-score.

The sequence “GCCTAGCACAGAAAGAGGAAGTGTAAAAAGTGCTAGGTCTTGATTCGCTTGACGCTGCTG” gave a binding signal in assay [1] of 8.57 z-score.

In turn, “GCCTAGCACACAGAGAGGAAGTAGATAAAGTGCTAGGTCTTGATTCGCTTGACGCTGCTG” returned a binding signal in assay [2] of 4.75 z-score.

“GCCTAGCACAGAAAGAGGAAGTAGATATTGTGCTAGGTCTTGATTCGCTTGACGCTGCTG” showed a binding signal in assay [1] of 8.76 z-score.

In turn, “GCCTAGCACAGAGAGAGGAAGTGAAAGTAGTGCTAGGTCTTGATTCGCTTGACGCTGCTG” gave a binding signal in assay [2] of 4.81 z-score.
